# Measured values published in PubChem BioAssay.
# Where “and” joins values, the source holds several entries; their conditions need not be identical. Equal values may be shown once. Calls of active or inactive are those of the source. Unless noted, the rule behind the calls is not given here.
# Experiments:
# [1] = tested on: Aerobactin synthetase IucA (Klebsiella pneumoniae); experiment: IucA aerobactin synthetase inhibitors, biochemical, Tocris library, absorbance (AID 1345561); settings: purified IucA enzyme assay, absorbance (OD) read-out; stronger effect = lower value;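 tested at 8 µM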;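 note: 100% = enzyme without compound and 0% = no enzyme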
# [2] = sensitizers of A549 cells to miR-34 induction, primary screen, imaging, A549 dox-inducible miR-34, nuclei and caspase counts (AID 1347080;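 active = compounds whose cell count with miR-34 switched on is under 0.7 times the count with it off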); settings: A549 miR-34 inducible, Hoechst nuclei count, 48 h
# [3] = viability rescue of complex I mutant cybrids, primary screen, cell-based, galactose medium, ATP luminescence (AID 1645843;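 active = z-score of at least 1.8 in each of two replicates, scored against plate mean and spread of sample wells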;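 note: positive z means more ATP and so rescue of galactose-driven cybrid death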); settings: complex I mutant cybrid cells, 72 h, stronger effect = higher value
# [4] = liver-stage malaria parasite growth inhibition, primary screen, cell-based, HepG2, luciferase luminescence, HepG2 viability (AID 624349; in the data active = parasite load remaining mostly below about 12%, no sharp cut-off; inactive = mostly above about 10%;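 note: 100% = mean of DMSO negative control wells on the same plate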); settings: P. berghei liver stage in HepG2, luciferase luminescence, concentration not given here; parasite load remaining: stronger effect = lower value; viability: measured here: HepG2 viability without parasites
# [5] = circadian clock period modulators, cell-based, LOPAC library, luminescence reporter (AID 2774); settings: circadian reporter cells, at 7 µM, actives lie on both sides;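 note: values are relative to mean of DMSO wells on each plate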
# [6] = Cy5 fluorescence interference with SSB-bound oligo, artefact control for HCV NS3 helicase inhibitor project, biochemical, NIH Clinical Collection, E. coli SSB (AID 743268)
# [7] = tested on: Hepatitis C virus NS3 helicase; experiment: HCV NS3 helicase inhibitors, primary screen, biochemical, fluorescence polarization, NIH Clinical Collection (AID 743270); settings: NS3 helicase binding to Cy5-dT15 DNA, stronger effect = higher value, concentration not given here
# [8] = biological target: Single-stranded DNA-binding protein (Escherichia coli (strain K12)) (UniProt P0AGE0); experiment: E. coli SSB displacement from DNA, counter-screen for HCV NS3 helicase inhibitor project, biochemical, fluorescence polarization, NIH Clinical Collection (AID 743271; in the data active = inhibition above about 28%); settings: stronger effect = higher value, concentration not given here
# [9] = fluorescence interference in NS3h assay format, artefact control for HCV NS3 helicase inhibitor project, biochemical, NIH Clinical Collection (AID 743272); settings: fluorescence interference counterscreen, stronger effect = lower value;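 note: HCV NS3 helicase with a Cy5 labelled single stranded DNA probe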
# [10] = survival rescue of mitochondrial mutant cells in low glucose, primary screen, MELAS cybrids, Rieske KO mouse fibroblasts, CellTiter-Glo (AID 1508586;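 active = mean z-score across replicates of 1.96 or higher in either the MELAS or the Rieske mutant cell line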;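 note: z relative to plate mean and SD of compound and empty wells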)
# [11] = tested on: Hepatitis C virus NS3 helicase; experiment: HCV NS3 helicase inhibitors, primary screen, biochemical, fluorescence polarization, LOPAC1280 library (AID 687035; in the data active = inhibition above about 37%); settings: Purified HCV NS3 helicase, Cy5-dT15 ssDNA binding fluorescence polarization; stronger effect = higher value; concentration not given here
# [12] = Cy5 fluorescence quenching or enhancement artefacts, artefact control for HCV NS3 helicase inhibitor project, biochemical, LOPAC1280 (AID 687037); settings: Cy5-DNA-NS3h complex fluorescence interference counterscreen
# [13] = stronger effect = lower value, cell number ratio, induced over uninduced
# [14] = measured here: relative caspase fold change +Dox/-Dox
# [15] = measured here: total cells with miR-34 induction, stronger effect = lower value
# [16] = measured here: total cells without miR-34 induction
compound,measurement,setting,value
CCCN(C/C=C/I)C1CCc2ccc(O)cc2C1 (stereo not drawn),remaining activity,[1],102% (inactive)
same,fold change,[2]; [13],0.904 (inactive)
same,fold change,[2]; [14],0.638
same,cell count,[2]; [15],8360
same,cell count,[2]; [16],9250
same,z-score,[3],-0.23 (inactive)
O=C1NC(=O)c2c1c1c3ccccc3n3c1c1c2c2ccccc2n1C1CCC3O1,parasite load remaining,[4],66.3% (inactive)
same,viability,[4],60.2%
same,remaining activity,[1],103% (inactive)
same,fold change,[2]; [13],1.12 (inactive)
same,fold change,[2]; [14],1.11
same,cell count,[2]; [15],5410
same,cell count,[2]; [16],4820
same,z-score,[3],-0.395 (inactive)
CN1CCN(c2ccc3ccccc3n2)CC1,period change,[5],-0.045 h (inactive)
same,remaining activity,[1],109% (inactive)
same,fold change,[2]; [13],0.923 (inactive)
same,fold change,[2]; [14],0.813
same,cell count,[2]; [15],8930
same,cell count,[2]; [16],9670
same,z-score,[3],-0.58 (inactive)
NC=Nc1ccc2[nH]c3c(c2c1)C[C@@]1(O)C2Cc4ccc(O)c5c4[C@@]1(CCN2CC1CC1)[C@H]3O5,remaining activity,[1],121% (inactive)
same,fold change,[2]; stronger effect = lower value,0.975 (inactive)
same,fold change,[2]; [14],1.22
same,cell count,[2]; [15],9860
same,cell count,[2]; [16],10100
same,z-score,[3],-0.38 (inactive)
CN1C2CCC1CC(OC(c1ccc(F)cc1)c1ccc(F)cc1)C2 (stereo not drawn),remaining activity,[1],99.4% (inactive)
same,fold change,[2]; [13],1.03 (inactive)
same,fold change,[2]; [14],1.19
same,cell count,[2]; [15],7710
same,cell count,[2]; [16],7460
same,z-score,[3],-0.46 (inactive)
CC[N+](CC)(CCCNC1=CC(=O)C(NCCC[N+](CC)(CC)Cc2ccccc2)=CC1=O)Cc1ccccc1,remaining activity,[1],81.3% (inactive)
same,fold change,[2]; [13],0.951 (inactive)
same,fold change,[2]; [14],0.768
same,cell count,[2]; [15],8950
same,cell count,[2]; [16],9410
same,z-score,[3],-0.46 (inactive)
CCc1cccc(CC)c1NC1=NCCN1,remaining activity,[1],115% (inactive)
same,fold change,[2]; [13],0.952 (inactive)
same,fold change,[2]; [14],1.79
same,cell count,[2]; [15],8430
same,cell count,[2]; [16],8850
same,z-score,[3],-0.02 (inactive)
CN1C2CCC1CC(OC(c1ccccc1)c1ccc(Cl)cc1)C2 (stereo not drawn),period change,[5],0.035 h (inactive)
same,remaining activity,[1],92.9% (inactive)
same,fold change,[2]; [13],0.909 (inactive)
same,fold change,[2]; [14],1.16
same,cell count,[2]; [15],4530
same,cell count,[2]; [16],4990
same,z-score,[3],-1.1 (inactive)
C[C@H](Cc1ccc(OCC(=O)O)cc1)NC[C@H](O)c1cccc(Cl)c1,remaining activity,[1],121% (inactive)
same,fold change,[2]; [13],0.941 (inactive)
same,fold change,[2]; [14],0.725
same,cell count,[2]; [15],7990
same,cell count,[2]; [16],8500
same,z-score,[3],-0.27 (inactive)
Cc1nc(N)sc1CCN,remaining activity,[1],88.4% (inactive)
same,fold change,[2]; [13],0.919 (inactive)
same,fold change,[2]; [14],1.01
same,cell count,[2]; [15],8020
same,cell count,[2]; [16],8730
same,z-score,[3],0.195 (inactive)
C=C(C)CN1CC[C@]23c4c5ccc(O)c4O[C@H]2c2[nH]c4ccccc4c2C[C@@]3(O)C1C5,parasite load remaining,[4],2.83% (inactive)
same,viability,[4],29.3%
same,fluorescence ratio,[6],0.95 (inactive)
same,inhibition,[7],-1.97% (inactive)
same,inhibition,[8],1.97% (inactive)
same,fluorescence ratio,[9],0.93 (inactive)
same,remaining activity,[1],92% (inactive)
same,fold change,[2]; stronger effect = lower value,0.859 (inactive)
same,fold change,[2]; [14],0.814
same,cell count,[2]; [15],5020
same,cell count,[2]; [16],5850
same,z-score,[3],-0.785 (inactive)
S=C=Nc1cccc(C2(N3CCCCC3)CCCCC2)c1,period change,[5],0.05 h (inactive)
same,remaining activity,[1],122% (inactive)
same,fold change,[2]; [13],0.942 (inactive)
same,fold change,[2]; [14],0.732
same,cell count,[2]; [15],9100
same,cell count,[2]; [16],9670
same,z-score,[3],0.62 (inactive)
Clc1ccc(C2=CCCC3CCC2N3)cn1 (stereo not drawn),remaining activity,[1],101% (inactive)
same,fold change,[2]; [13],0.907 (inactive)
same,fold change,[2]; [14],0.911
same,cell count,[2]; [15],9190
same,cell count,[2]; [16],10100
same,z-score,[3],0.365 (inactive)
COC1CCC2NC(C(=O)c3ccccc3)CC2C1 (stereo not drawn),remaining activity,[1],86.6% (inactive)
same,fold change,[2]; [13],1.14 (inactive)
same,fold change,[2]; [14],0.708
same,cell count,[2]; [15],1500
same,cell count,[2]; [16],1320
same,z-score,[3],0.23 (inactive)
c1cc(Cc2cnc[nH]2)ccn1,remaining activity,[1],105% (inactive)
same,fold change,[2]; [13],0.985 (inactive)
same,fold change,[2]; [14],1.35
same,cell count,[2]; [15],9560
same,cell count,[2]; [16],9710
same,z-score,[3],-0.25 (inactive)
CN(C(=O)Cc1ccccc1)C(CN1CCCC1)c1ccccc1 (stereo not drawn),remaining activity,[1],116% (inactive)
same,fold change,[2]; [13],0.952 (inactive)
same,fold change,[2]; [14],0.864
same,cell count,[2]; [15],8670
same,cell count,[2]; [16],9110
same,z-score,[3],0.03 (inactive)
O=C1CN=C(c2cccc(Br)c2)c2oc3ccccc3c2N1,remaining activity,[1],121% (inactive)
same,fold change,[2]; [13],1.01 (inactive)
same,fold change,[2]; [14],1.75
same,cell count,[2]; [15],2110
same,cell count,[2]; [16],2080
same,z-score,[3],-0.285 (inactive)
C[C@H](N)Cc1cnc[nH]1,remaining activity,[1],92.3% (inactive)
same,fold change,[2]; [13],0.997 (inactive)
same,fold change,[2]; [14],1.13
same,cell count,[2]; [15],9180
same,cell count,[2]; [16],9200
same,z-score,[3],0.12 (inactive)
CCCOc1ccc2[nH]cc(C3=CCNCC3)c2n1,remaining activity,[1],119% (inactive)
same,fold change,[2]; [13],0.982 (inactive)
same,fold change,[2]; [14],0.876
same,cell count,[2]; [15],9040
same,cell count,[2]; [16],9210
same,z-score,[3],-0.37 (inactive)
COc1cc2c(cc1O)C(CCc1ccc(Cl)cc1)N(C)CC2 (stereo not drawn),remaining activity,[1],109% (inactive)
same,fold change,[2]; [13],0.951 (inactive)
same,fold change,[2]; [14],1.1
same,cell count,[2]; [15],7110
same,cell count,[2]; [16],7480
same,z-score,[3],-0.615 (inactive)
Oc1ccc2c3c1O[C@H]1c4oc5ccccc5c4C[C@@]4(O)C(C2)N(CC2CC2)CC[C@]314,remaining activity,[1],104% (inactive)
same,fold change,[2]; stronger effect = lower value,0.944 (inactive)
same,fold change,[2]; [14],0.874
same,cell count,[2]; [15],9060
same,cell count,[2]; [16],9600
same,z-score,[3],-0.325 (inactive)
Cc1cccc(C(C)c2cnc[nH]2)c1C (stereo not drawn),remaining activity,[1],123% (inactive)
same,z-score,"[10]; MELAS cybrid survival, CellTiter-Glo 48 h, stronger effect = higher value",0.00954 (inactive) and -0.104 (inactive) and -0.218 (inactive)
same,z-score,"[10]; Rieske KO mouse fibroblast survival, CellTiter-Glo 72 h",0.0551 and -0.0823 and -0.0306
same,z-score,[3],-0.255 (inactive)
Ic1cncc(OC[C@@H]2CCN2)c1,remaining activity,[1],118% (inactive)
same,fold change,[2]; [13],0.934 (inactive)
same,fold change,[2]; [14],0.549
same,cell count,[2]; [15],9660
same,cell count,[2]; [16],10300
same,z-score,[3],-0.135 (inactive)
Cc1ncc(CN2CC=C(c3ccccc3)CC2)c(N)n1,remaining activity,[1],92.9% (inactive)
same,fold change,[2]; [13],0.973 (inactive)
same,fold change,[2]; [14],1.21
same,cell count,[2]; [15],8940
same,cell count,[2]; [16],9190
same,z-score,[3],-0.505 (inactive)
O=C(O)CCC(CP(=O)(O)O)C(=O)O (stereo not drawn),remaining activity,[1],113% (inactive)
same,fold change,[2]; [13],0.917 (inactive)
same,fold change,[2]; [14],0.521
same,cell count,[2]; [15],9040
same,cell count,[2]; [16],9860
same,z-score,[3],-0.22 (inactive)
COc1ccc2c(c1)c(CCN1CCOCC1)c(C)n2C(=O)c1cccc(Cl)c1Cl,inhibition,[11],-1% (inactive)
same,fluorescence ratio (interference),[12],1.1 (inactive)
same,remaining activity,[1],101% (inactive)
same,fold change,[2]; [13],0.915 (inactive)
same,fold change,[2]; [14],1.25
same,cell count,[2]; [15],6500
same,cell count,[2]; [16],7100
same,z-score,[3],-0.005 (inactive)
O=C1Nc2ccccc2C2(CCN(CCc3ccc(C(F)(F)F)cc3)CC2)O1,remaining activity,[1],102% (inactive)
same,fold change,[2]; [13],1.06 (inactive)
same,fold change,[2]; [14],0.675
same,cell count,[2]; [15],4790
same,cell count,[2]; [16],4500
same,z-score,[3],-0.66 (inactive)
